Measured values published in PMC4552634, “A New Set of Chemical Starting Points with Plasmodium falciparum Transmission-Blocking Potential for Antimalarial Drug Discovery” (PLoS ONE, 2015).
In all, about 13,000 compounds went through this assay and about 3,200 (25%) showed an effect of 50% or more. The list shows a part of the results.

What follows are compounds tested on P. falciparum stage V gametocytes. Settings: 48 h, 5 µM; inhibitor.
Parameters: BacTiter-Glo ATP luminescence viability of purified stage V gametocytes in 384-well plates, per cent inhibition versus DMSO

SMILES	% Inhibition [%]
O=C(NCCN1CCCC1)c1cccc(-c2ccc(-c3nc4ccccc4[nH]3)s2)c1 [TCMDC-132319]	-6.335
O=C(/C=C/c1ccc(Cl)c(Cl)c1)NCCCCCN1CCC(NC(=O)NC2CCCCC2)CC1 [TCMDC-135700]	-41.72
Cc1cc(C(F)(F)F)cc(-n2ncc(-c3ccc(C(=O)NCc4ccccc4N)cc3)c2N)n1 [TCMDC-136658]	-13.23
Nc1c(Cl)cc(C(O)CNCCCCCCOCCc2ccc(CO)s2)cc1Cl (centres unmarked) [TCMDC-132092]	55.37
CN(CCNCc1ccc(-c2cccc(-c3nc4ccccc4[nH]3)c2)cc1)S(C)(=O)=O.O=C(O)C(F)(F)F [TCMDC-132561]	23.76
Cc1ccc(Oc2cnn(C)c(=O)c2Nc2cccc(C(=O)NCCc3ccccn3)c2)c(C)c1 [TCMDC-124786]	34.52
CC(C)(C)CCN1CCC(NC(=O)c2ccc(-c3cccc(C(F)(F)F)c3)s2)CC1 [TCMDC-134322]	-68.21
Cc1cc(C2CCN(CCCCNC(=O)c3ccc(-c4ccc(C(F)(F)F)cc4)cc3)CC2)c(C)cc1OCC#N [TCMDC-138799]	37.57
Cc1ccccc1CCNC(=O)c1cnc(N2CCN(c3ccncc3)CC2)c(Cl)c1 [TCMDC-134598]	14.18
CC1(C)N=C(N)N=C(N)N1c1ccc(Br)cc1 [TCMDC-123959]	18.18
COC(=O)C(C)(C)c1ccc(CC(C)NCC(O)c2cccc(C(F)(F)F)c2)cc1 (stereo not drawn) [TCMDC-131482]	7.113
Cc1nc(N)nc(N)c1CCCOc1ccc(Br)cc1 [TCMDC-138068]	-19.95
COc1cc(Cc2cnc(N)nc2N)cc(OCCCCCCC(=O)O)c1OC [TCMDC-137630]	-3.564
O=C(/C=C/c1cc([N+](=O)[O-])ccc1Cl)NC1CCC(CN2CCC(c3c[nH]c4ccccc34)CC2)CC1 (centres unmarked) [TCMDC-139907]	-55.07
CN(C)c1ccc(C2c3nc[nH]c3CCN2C(=O)Nc2cccc([N+](=O)[O-])c2)cc1 (stereo not drawn) [TCMDC-141569]	12.33
O=C(NCCc1ccccc1)N(Cc1cccc(-c2ccc(CNCCc3ccccc3)cc2)c1)C1CCN(Cc2ccccc2)CC1 [TCMDC-140617]	94.88
Cc1nc(-c2cccc(NC(C)C(=O)Nc3cc(C(F)(F)F)ccc3N3CCOCC3)c2)cs1 (stereo not drawn) [TCMDC-125304]	-35
O=C(NC1CCC(CN2CCC(c3c[nH]c4ccccc34)CC2)CC1)c1cn(Cc2ccccc2)c2ccccc12 (centres unmarked) [TCMDC-139888]	107.9
O=C(Cc1cccc(Cl)c1)Nc1cccc(-c2c[nH]c3nc(Nc4ccccc4)ncc23)c1 [TCMDC-134679]	29.34
CC(C)(C)c1cc(C(=O)N2CCN(c3ccc(C(F)(F)F)cn3)CC2)n(Cc2ccc(F)cc2)n1 [TCMDC-123791]	22.03
COc1cccc2c(N/N=C/c3ccccc3[N+](=O)[O-])cc(C)nc12 [TCMDC-142043]	74.75
COc1ccc(-c2cccc(NC(=O)c3cccc(Cl)c3)c2)cc1CN1CCC(O)CC1 [TCMDC-132618]	87.3

SMILES	% Inhibition [%]
Cc1cc(-c2ccc(NC(=O)c3coc4ccc(N5CC(C)N(C)C(C)C5)cc34)cc2C)cc(C)n1 (stereo not drawn) [TCMDC-141310]	-15.05
COc1cc(Cc2cnc(N)nc2N)cc(OCCCCc2ccc([N+](=O)[O-])cc2)c1OC [TCMDC-137901]	2.332
O=C(NC1CCN(Cc2ccc(Cl)cc2)CC1)c1cn(-c2ccccc2)nc1-c1cccnc1 [TCMDC-125254]	-34.02
CC(=O)N1N=C(c2ccc(Cl)cc2)Sc2c1nc(-c1ccccc1)n2C(C)=O [TCMDC-124899]	80.4
COc1ccc(NC(=O)Nc2ccc(-c3ccncc3)c(C(F)(F)F)c2)cc1N1CCN(C)CC1 [TCMDC-139213]	-9.659
O=C(NCC(NCCCNc1cc(=O)c2ccccc2[nH]1)c1cc(Br)cc(Br)c1)C1=CCCC1 (centres unmarked) [TCMDC-140317]	-52.55
COc1ccc(Cl)cc1N1CCN(CCCNC(=O)c2ccc(-c3nc4cc(Cl)c(F)cc4[nH]3)c(F)c2)CC1 [TCMDC-140098]	-15.17
CCC(=O)Oc1ccc(NC(=O)c2cccc(OC)c2)cc1 [TCMDC-131408]	8.36
Cc1cc(N(C)C)nc(Nc2ccc(NC(=O)Nc3ccccc3)cc2)n1 [TCMDC-124961]	-7.652
CC(C)Cn1ccc2c3c(N)nc(N)nc3ccc21 [TCMDC-137997]	21
CCNc1cc(C(=O)N[C@@H](Cc2ccccc2)[C@H](O)CNC2(CC)CCCCC2)cc(N2CCCCS2(=O)=O)c1 [TCMDC-135209]	82.14
COc1cc(Cc2cnc(N)nc2N)c2ccsc2c1OC [TCMDC-137762]	-4.679
CCc1cn2c3c(cc(C(=O)N[C@@H](Cc4cc(F)cc(F)c4)[C@H](O)CNC4CCOCC4)cc13)N(C)S(=O)(=O)CC2 [TCMDC-135797]	26.1
CC(O)C1CCCCN1C(=O)c1ccc(-c2ccc(-c3nc4ccccc4[nH]3)s2)cc1 (centres unmarked) [TCMDC-132330]	-3.595
Cc1ccc(NC(=O)NC2CCN(c3ccnc4ccccc34)C2)cc1 (stereo not drawn) [TCMDC-133576]	-20.26
CCCCCCCC1CC(CC(=O)Nc2ccnc3ccc(OC)cc23)CN1 (centres unmarked) [TCMDC-139305]	20.34
O=C(Nc1ccc(F)cc1)c1nc2ccccc2nc1Cl [TCMDC-124769]	24.46
CC(=O)N1N=C(c2cccs2)Sc2c1nc(-c1ccc(Cl)cc1)n2C(C)=O [TCMDC-124898]	78.97
O=C(/C=C/c1ccc(Cl)c(Cl)c1)NCCCCCN1CCC(NC(=S)Nc2ccc(Cl)cc2)CC1 [TCMDC-135898]	6.847
O=C(/C=C/c1ccc(Cl)c(Cl)c1)NCCCCCN1CCC(NC(=O)Nc2cc(F)ccc2F)CC1 [TCMDC-135713]	-50.93
CCCCCCN1CCN(Cc2cccc(NC(=O)c3cc4ccccc4s3)c2)CC1 [TCMDC-134621]	-21.73
CCCCc1ccc(C(=O)Nc2ccc3nc(N4CCN(CC)CC4)cc(C)c3c2)cc1 [TCMDC-125578]	-16.83

SMILES	% Inhibition [%]
CCCN1CCN(c2ccc(NS(=O)(=O)c3ccc(C(=O)Nc4ccc(Cl)cc4)cc3)cc2)CC1 [TCMDC-136351]	71.9
CC(C)Cc1nc2nc(N)nc(N)c2cc1C(C)C [TCMDC-137930]	2.497
CN(/N=C/c1ccc(Cl)cc1)c1nc(NCCc2ccc(O)cc2)nc(N2CCNCC2)n1 [TCMDC-138544]	44.17
O=C(Nc1cccc(-c2cccc(-c3nc4ccc(F)cc4[nH]3)c2)c1)c1ccncc1 [TCMDC-136959]	85.81
CCCCCCN1CCCN(Cc2ccc(C(=O)Nc3ccc(F)c(F)c3)cc2)CC1 [TCMDC-136392]	-27.76
COc1ccc(C=NNc2nc3ccccc3[nH]2)cc1O [TCMDC-124104]	-79.21
Cc1ccc(C)c(NC(=O)CC2C(=O)N(c3ccccc3)C(=S)N2Cc2ccco2)c1 (centres unmarked) [TCMDC-124000]	88.68
CN1CCN(Cc2ccc(-c3ccc4c(Nc5ccc(Cl)cc5F)ccnc4c3)o2)CC1 [TCMDC-138395]	-22.3
NOCCCCOc1ccc(Br)cc1 [TCMDC-131760]	15.82
Nc1ncc(-c2ccc3nccc(-c4ccncc4)c3c2)cc1S(=O)(=O)N1CCCCC1 [TCMDC-134265]	97.23
O=C(/C=C/c1ccc([N+](=O)[O-])cc1)N1CCC(NS(=O)(=O)c2ccc(F)cc2)CC1 [TCMDC-139441]	26.45
C=CCN(c1nc(NC)nc(NCc2c(OC)cccc2OC)n1)C1CCCC1 [TCMDC-134844]	-44.26
COc1ccc(-c2ccc(CN(C)C3CCC(NC(=O)c4cc5ccccc5[nH]4)CC3)cc2)cn1 (centres unmarked) [TCMDC-132893]	48.26
CCCCN(CCCC)CCCCCCNc1c2ccccc2nc2ccccc12 [TCMDC-137519]	114.2
O=C(Nc1ccc(C(F)(F)F)cc1)c1ccc(S(=O)(=O)NC2CCN(CC3CCCCC3)CC2)cc1 [TCMDC-133676]	-72.67
COc1ccc2nccc([C@@H](O)CN3CCC(NC(=O)/C=C/c4cccc(-c5ccccc5)c4)CC3)c2c1 [TCMDC-141043]	-22.17
CNC(=O)NC1=NC(C)(C)N(OCCCOc2cc(Cl)c(Cl)cc2Cl)C(N)=N1 [TCMDC-131701]	9.937
Nc1nc(N)c2c(ccc3c2cnn3S(=O)(=O)N2CCCC2)n1 [TCMDC-137852]	-71.91
N=C(N)Nc1ccc(Cc2ccc(NC(=N)N)cc2)cc1 [TCMDC-137917]	-14.93
CN(C)S(=O)(=O)n1ncc2c3c(N)nc(N)nc3ccc21 [TCMDC-131933]	29.56
CC1CN(c2cccc3c2nc(-c2cncc(C#N)c2)n3CCNCc2ccccc2)CC(C)O1 (centres unmarked) [TCMDC-133411]	66.36
